Activity calls are given as the source filed them. Cut-off read from the data, not from the text of the source, unless noted: active = inhibition above about 80%; inactive = the rest.
Legend:
[1] = growth inhibition, single agent or in combination, cell-based, chromothripsis tumors, cisplatin or BGB combos (AID 1671449); conditions: LFS_MB_P medulloblastoma cells;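 note: cells exposed for 96 hours; 0% = vehicle DMSO and 100% = killing by high DMSO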
[2] = growth inhibition, single agent and combos, cell-based, chromothripsis tumors, cisplatin or BGB combos (AID 1671450); conditions: HDN33 neuroblastoma cells, stronger effect = higher value;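 note: cells exposed to compound for four days; 0% = vehicle DMSO and 100% = cell killing by high DMSO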
[3] = growth inhibition, single agents and combos, ICB984, cell-based, cisplatin or BGB combos, synergistic combos for chromothripsis tumors (AID 1671451; call rule not given here;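 note: cells exposed for 96 hours before readout; 0% = vehicle DMSO and 100% = killing by high DMSO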); conditions: ICB984 medulloblastoma cells, drug combinations, stronger effect = higher value
[4] = growth inhibition, single agents and combos, LFS_MB_1R, cell-based, cisplatin or BGB combos, synergistic combos for chromothripsis tumors (AID 1671452); conditions: LFS_MB_1R medulloblastoma cells, stronger effect = higher value;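 note: cells exposed for 96 hours before readout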
[5] = growth inhibition, single agents and combos, HTB85, cell-based, BGB or cisplatin IC20 combos, synergistic combos for chromothripsis tumors (AID 1671453); conditions: HTB85 osteosarcoma cells, drug combinations, stronger effect = higher value;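 note: cells exposed for 96 hours before readout; 0% = vehicle DMSO and 100% = high DMSO killing control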
[6] = growth inhibition, single agents and combos, CRL2098, cell-based, BGB or cisplatin IC20 combos, synergistic combos for chromothripsis tumors (AID 1671454); conditions: CRL2098 osteosarcoma cells, drug combinations, stronger effect = higher value;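 note: cells exposed for 96 h before readout; 0% = vehicle DMSO and 100% = killing by high DMSO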
[7] = growth inhibition, single agents and combos, HD-MB03, cell-based, BGB or cisplatin IC20 combos, synergistic combos for chromothripsis tumors (AID 1671455; in the data active = inhibition above about 83%;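 note: 0% = vehicle DMSO and 100% = high DMSO as cytotoxic control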); conditions: HD-MB03 medulloblastoma cells, stronger effect = higher value
[8] = growth inhibition, single agents and combos, UWB1.289, cell-based, BGB or cisplatin combos, synergistic combos for chromothripsis tumors (AID 1671456); conditions: UWB1.289 ovarian carcinoma cells, stronger effect = higher value;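 note: cells exposed to compound for four days; 0% = vehicle DMSO and 100% = killing by high DMSO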
[9] = growth inhibition, single agents and combos, LFS_MB_2R, cell-based, cisplatin combos, synergistic combos for chromothripsis tumors (AID 1671457); conditions: LFS_MB_2R medulloblastoma cells, stronger effect = higher value;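 note: cells exposed to compound for four days before readout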
[10] = growth inhibition, MDA-MB-436, cell-based, BGB or cisplatin combos, synergistic combos for chromothripsis tumors (AID 1671458; call rule not given here;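 note: cells exposed for 96 hours; 0% = vehicle DMSO and 100% = killing by high DMSO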); conditions: MDA-MB-436 breast carcinoma growth inhibition, drug combinations, stronger effect = higher value
[11] = UWB1.289_BRCA1 ovarian cancer growth, cell-based, BGB or cisplatin combinations (AID 1671459); conditions: UWB1.289 BRCA1 ovarian carcinoma, drug combinations, stronger effect = higher value
[12] = drug combination toxicity in non-malignant astrocytes – cell-based, BGB or cisplatin IC20 combos, cytotoxicity control for chromothriptic childhood tumor combination screen (AID 1671460); conditions: Human astrocytes, viability inhibition, drug combinations, at 0.5 µM, stronger effect = higher value;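 note: cells exposed to compounds for 96 hours before viability readout; 0% = vehicle and 100% = killing control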
[13] = BT084 cell growth, single and combined drugs, ICGC_MB145, cisplatin and BGB IC40 combos (AID 1671461); conditions: BT084 medulloblastoma cells, drug combinations, stronger effect = higher value;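 note: cells exposed to drugs for 96 hours; 0% = vehicle DMSO and 100% = high DMSO full killing control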
[14] = RCMB18 cell growth, single agent and combined, cisplatin and BGB IC40 combos (AID 1671462); conditions: RCMB18 medulloblastoma cells, stronger effect = higher value;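 note: cells exposed to compound for four days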
[15] = CRL1545 cell growth, single agent and combined, cisplatin and BGB IC20 combos (AID 1671464); conditions: CRL1545 osteosarcoma cells, stronger effect = higher value;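 note: cells exposed to compound for 96 hours before readout; 0% = vehicle DMSO and 100% = high DMSO killing control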
[16] = galactose survival enhancers in mitochondrial complex I cybrids – cell-based, galactose medium, ATP luminescence, primary screen (AID 1645843;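 active = z-score of at least 1.8 in each of two replicates, scored against plate mean and spread of sample wells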;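 note: positive z means more ATP and so rescue of galactose-driven cybrid death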); conditions: complex I mutant cybrid cells, 72 h, stronger effect = higher value
[17] = measured here: combination with BGB IC40, at 0.05 µM
[18] = measured here: with BGB IC20 combination, at 0.5 µM
[19] = measured here: with cisplatin IC20 combination, at 0.5 µM
[20] = measured here: combination with cisplatin, at 0.5 µM
[21] = measured here: combination with cisplatin, at 5 µM

For `C[C@@H]1COCCN1c1cc(C2(S(C)(=O)=O)CC2)nc(-c2cccc3[nH]ccc23)n1`, the inhibition ([1]; at 0.5 µM, stronger effect = higher value) was -25.8% (inactive), the inhibition ([1]; measured here: combination with BGB IC20, at 0.005 µM) was 7.6% and the inhibition ([1]; measured here: combination with BGB IC40, at 0.005 µM) was 5.5%. For the same compound, the inhibition [1, 17] was -17.8%, the inhibition ([1]; measured here: combination with cisplatin, at 0.5 µM, stronger effect = higher value) was -15.1% and the inhibition ([1]; measured here: combination with cisplatin, at 5 µM, stronger effect = higher value) was 49.8%. The inhibition ([2]; BGB combo, at 5 µM) was 86.9%, the inhibition ([2]; at 0.5 µM) was 36.8% (inactive) and the inhibition ([2]; cisplatin combo, at 5 µM) was 93.4%. It also gave an inhibition [2, 18] of 34.2%, an inhibition [2, 19] of 50.8% and an inhibition ([2]; single agent, at 5 µM) of 94%. It also gave an inhibition ([3]; BGB IC20 combo, at 0.005 µM) of 23.5%, an inhibition ([3]; BGB IC40 combo, at 0.005 µM) of 27.9% and an inhibition ([3]; BGB IC40 combo, at 0.05 µM) of 49.2%. The inhibition ([3]; at 0.5 µM) was -13.7% (inactive), the inhibition ([3]; cisplatin combo, at 0.05 µM) was 47.4% and the inhibition ([3]; cisplatin combo, at 0.5 µM) was 1.99%. The inhibition ([3]; cisplatin combo, at 5 µM) was -26.9%, the inhibition ([3]; measured here: 5 uM single agent, at 5 µM) was 12.7% and the inhibition ([4]; at 0.5 µM) was 10% (inactive). The inhibition [4, 17] was -3.56%, the inhibition [4, 20] was 20.8% and the inhibition [4, 21] was 56.7%. The inhibition ([5]; at 0.5 µM) was 20.9% (inactive), the inhibition ([5]; measured here: with BGB IC20, at 0.5 µM) was 21% and the inhibition ([5]; measured here: with BGB IC20, at 5 µM) was 63.3%. The inhibition ([5]; measured here: with cisplatin IC20, at 0.5 µM) was 29.2%, the inhibition ([5]; measured here: with cisplatin IC20, at 5 µM) was 91.9% and the inhibition ([5]; single agent, at 5 µM) was 73.8%. For the same compound, the inhibition ([6]; at 0.5 µM) was 20.1% (inactive), the inhibition ([6]; measured here: combination with BGB at IC20, at 0.5 µM) was 11.9% and the inhibition ([6]; measured here: combination with cisplatin at IC20, at 0.5 µM) was 19.4%. The inhibition ([7]; at 0.5 µM) was 38% (inactive), the inhibition ([7]; measured here: combo with BGB at IC20, at 0.5 µM) was 11.4% and the inhibition ([7]; measured here: combo with cisplatin at IC20, at 0.5 µM) was 91.1%. The inhibition ([8]; at 0.5 µM) was 63.9% (inactive), the inhibition ([8]; measured here: inhibition with BGB combination, at 0.05 µM) was 6.56% and the inhibition ([8]; measured here: inhibition with cisplatin combination, at 0.05 µM) was -6.75%. The inhibition ([9]; at 0.5 µM) was 13.6% (inactive), the inhibition [9, 20] was 20.6% and the inhibition [9, 21] was 51.4%. For the same compound, the inhibition ([10]; at 0.5 µM) was 22.5% (inactive), the inhibition ([10]; measured here: BGB combination, at 0.5 µM) was 8.94% and the inhibition ([10]; measured here: BGB combination, at 5 µM) was 45.1%. The inhibition ([10]; measured here: cisplatin combination, at 0.5 µM) was 30.1%, the inhibition ([10]; measured here: cisplatin combination, at 5 µM) was 85.8% and the inhibition ([11]; BGB combination, concentration series, at 5 µM) was 93.1%. For the same compound, the inhibition ([11]; at 0.5 µM) was 65.4% (inactive), the inhibition ([11]; cisplatin combination, concentration series, at 5 µM) was 117% and the inhibition [12] was 23.1% (inactive). The inhibition ([12]; measured here: combo with BGB IC20) was 14.4%, the inhibition ([12]; measured here: combo with cisplatin IC20) was 30.8% and the inhibition ([13]; at 0.5 µM) was 17% (inactive). It also gave an inhibition ([13]; cisplatin combination, at 0.5 µM) of 14.1%, an inhibition ([13]; cisplatin combination, at 5 µM) of 58% and an inhibition ([13]; measured here: BGB IC40 combination 0.05 uM, at 0.05 µM) of -18.4%. For the same compound, the inhibition ([13]; single agent, at 5 µM) was 44.6%, the inhibition ([14]; at 0.5 µM) was 25.2% (inactive) and the inhibition ([14]; cisplatin combo, at 5 µM) was 34.6%. It also gave an inhibition ([14]; measured here: BGB IC40 combination, at 0.05 µM) of -0.169%, an inhibition [14, 20] of 44.8% and an inhibition ([14]; single agent, at 5 µM) of 51.4%. The inhibition ([15]; at 0.5 µM) was 76.6% (inactive), the inhibition [15, 18] was 71% and the inhibition [15, 19] was 79.1%. For the same compound, the inhibition ([15]; single agent, at 0.05 µM) was 21.8% and the inhibition ([15]; single agent, at 5 µM) was 97.9%.
With `Cn1ccnc1-c1ccccc1C(=O)N1CCN(Cc2cccc(F)c2)CC1` the z-score [16] was 0.355 (inactive).
